Rows were chosen to be rich in hits. Some 21% of all compounds tested hit in one or more screens of this group.
Pf growth 96h: P. falciparum growth inhibition at 96 hour, primary screen for plastid delayed-death inhibitors | P. falciparum luciferase reporter growth, 96 h | Potency, µM (highest dose often 28.7 µM), without a hit: at the top dose activity change, negative = inhibition, usual class: inhibitors | hit rate 6.9% among 320,000 | AID 504834; further: potency means the concentration at half of the fitted maximal effect; on the % scale 0 is the no-effect control and ±100 the full control effect
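Cell-based qHTS: luciferase-tagged P. falciparum in erythrocytes (2% hematocrit, 0.05% parasitemia final) incubated with compounds for 96 hours, 37 C, 5% CO2; luciferase detection reagent then added and luminescence measured.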
Giardia FBPA inh: blocks Giardia fructose-bisphosphate aldolase activity. A8B2U2. purified Giardia FBPA. Potency, µM (doses to about 59.6 µM), for inactives: at the top dose activity, negative = inhibition, most hits filed as inhibitors. hit rate 0.71% among 290,000. AID 2451; further: potency means the concentration at half of the fitted maximal effect; on the % scale 0 is the no-effect control and ±100 the full control effect; nearly all actives have a fitted effect of over 55% in size
Target sequence (A8B2U2 whole entry, looked up): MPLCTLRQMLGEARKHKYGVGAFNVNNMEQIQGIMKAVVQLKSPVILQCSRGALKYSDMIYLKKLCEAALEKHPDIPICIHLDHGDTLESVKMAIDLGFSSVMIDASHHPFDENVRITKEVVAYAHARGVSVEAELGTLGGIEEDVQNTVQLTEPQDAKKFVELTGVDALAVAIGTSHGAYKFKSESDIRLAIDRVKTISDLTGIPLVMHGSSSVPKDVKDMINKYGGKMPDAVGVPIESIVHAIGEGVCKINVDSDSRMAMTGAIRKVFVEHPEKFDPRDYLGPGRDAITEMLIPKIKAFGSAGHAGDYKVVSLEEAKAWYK
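40 nM FBPA preincubated 10 min at RT with compound (up to 57.5 uM final), then substrate plus GAPDH/TPI/NAD/arsenate coupling and diaphorase/resazurin added. Fluorescence read after 20 min at RT, 525/598 nm.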
Pf growth 48h: P. falciparum growth inhibition at 48 hours (one generation); P. falciparum luciferase growth in erythrocytes, 48 h; Potency, µM (doses to about 28.7 µM), without a hit: at the highest dose activity change, negative = inhibition, actives largely listed as inhibitors; hit rate 5.9% among 310,000; AID 504832; further: potency means the concentration at half of the fitted maximal effect; on the % scale 0 is the no-effect control and ±100 the full control effect
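Growth was read as firefly luciferase luminescence after a 48 h, 37 C, 5% CO2 exposure of compounds to reporter-bearing P. falciparum cultures (0.1% parasitemia, 2% hematocrit final) in Albumax-supplemented RPMI 1640.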
NS1 inh: influenza NS1 inhibition | Potency, µM (titrated, usually from 46.1 µM), for inactives: at the highest dose activity, positive = more growth | hit rate 0.4% among 270,000; calls by dose curve; further: potency means the concentration at half of the fitted maximal effect; actives are rising curves; nearly all actives have a fitted effect of over 50% in size
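OD600 was taken as the measure of yeast growth restored by compound in an NS1-expressing S. cerevisiae strain. Cells had been washed out of glucose medium and diluted 1:100 into galactose -URA medium, pH 6.0.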
Cycloheximide cs: affects cycloheximide protein synthesis inhibition readout, counter-screen. cell reporter, cycloheximide protein synthesis inhibition counterscreen. max response, %. hit rate 12% among 300,000. AID 2314; in the data active means max response mostly above about 13%, no sharp cut-off; inactive means mostly below about 14%; further: read at 38.3 µM for the half of the compounds with a filed dose; 0% is about no effect
Shiga toxin inh: blocks Shiga toxin action in Vero cells; AID 2315; inhibition, % at 38.7 µM; Vero cells, Shiga toxin protein synthesis inhibition reporter; hit rate 9.2% among 290,000; in the data active means inhibition mostly above about 28%, no sharp cut-off; inactive means mostly below about 43%; further: 0% is about no effect
* hit, by the source's call; u = inconclusive; x = no result given; [ ] = remark or other dose. Unless noted, the call rests on the fitted dose curve; in most records, active means well fitted curve in the direction sought with a large enough effect; inconclusive means small, poorly fitted or top-dose-only effect, or another doubt; inactive means no such curve, though single readings can be large; an effect the other way counts as inactive or inconclusive.

SMILES	Pf growth 96h	Giardia FBPA inh	Pf growth 48h	NS1 inh	Cycloheximide cs	Shiga toxin inh
COc1ccc(CCN2CCCn3c2nc2c3c(=O)n(CC(C)C)c(=O)n2C)cc1OC	u	13%	u	0%	-7	-6
O=S(=O)(NC1CC1)c1ccccc1	u	-4%	5%	5%	-2	-10
CCCCSc1nc(C)cc(C)c1S(=O)(=O)c1ccccc1C	10µM*	7%	u	-4%	-2	-10
Nc1ncccc1OCc1ccc(Cl)c(Cl)c1	180%	-9%	105%	-31%	47*	56*
O=C(CCCC(=O)c1ccccc1)NCc1ccccc1	-3%	5%	29%	-4%	5	-2
O=C(O)/C=C/C(=O)c1ccc(O)cc1	0.93µM*	-2%	u	6%	1	27
C[C@@H](c1ncncc1F)[C@](O)(Cn1cncn1)c1ccc(F)cc1F	x	11%	x	x	1	-8
C=CCn1cnc2c(c1=O)c1nc3ccccc3nc1n2-c1ccccc1	5.9µM*	3%	x	1%	-1	-4
Cc1cc(C)nc(NC(=NCCc2c[nH]c3ccccc23)NC(=O)C(C)(C)C)n1	4.7µM*	-5%	10µM*	2%	-1	-9
COC(=O)c1ccc2nc(C)c(C)nc2c1	208%	5%	14%	1%	9	3
Cc1cc(/C=C2\NC(=O)NC2=O)c(C)n1-c1cccnc1	30%	-6%	26%	5%	3	15
CCc1cc(=O)oc2cc(C)cc(OCC(=O)NC3CC3)c12	u	-6%	12µM*	5%	-9	-1
COc1cc2c(cc1OC)C(NC(=O)C(F)(F)F)C/C2=N\O (configuration not stated)	13%	1%	13µM*	x	-9	-15
CC1(C)CC(N2CCCC2)=CC(=[N+]2CCCCCC2)C1	-20%	4%	u	x	4	-5
COc1cccc(NC(=O)COC(=O)Cn2c(C)csc2=O)c1	2%	x	-3%	x	x	x
Cn1c(=NC(=O)c2ccccc2[N+](=O)[O-])sc2cc(S(C)(=O)=O)ccc21	307%	-3%	149%	19%	64*	50*
Cc1ccc(C(=O)NCCCNC(=O)c2ccco2)cc1C	u	2%	4%	6%	10	-2
CCc1[nH]nc(C(=O)NC2CCCc3c2cnn3-c2cc(C)cc(C)c2)c1C (configuration not stated)	u	x	75%	-73%	27*	55*
COc1ccc(/C=N/NC(=O)c2ccc3c(c2)OCCO3)cc1[N+](=O)[O-]	u	5%	-3%	8%	-1	-2
Cc1ccccc1NC(=O)COc1coc(CN2CCN(c3ccccc3)CC2)cc1=O	-21%	x	u	x	x	x
CC(=O)OC1CC2C(C)(C)C(O)CCC2(C)C2CC[C@]3(C)C(=CC(=O)OC3c3ccoc3)C12C (some centres not stated)	x	1%	x	x	x	x
O=C(O)c1ccccc1C(=O)N1CC=C(c2ccccc2)CC1	37%	-6%	u	-2%	27*	72
O=C(Nc1ccc(Oc2cccnc2)cc1)C1CCN(Cc2cc(Cl)ccc2O)CC1	u	x	1.3µM*	-9%	10	23
CCOC(=O)C1=C(COC(=O)COc2ccccc2C(C)C)NC(=O)NC1C (configuration not stated)	16%	x	29%	x	x	x
Cc1cc(CNC(=O)c2cc(COc3ccc(F)c(F)c3)on2)nn1C	u	3%	16%	-15%	46*	64*
SMILES	Pf growth 96h	Giardia FBPA inh	Pf growth 48h	NS1 inh	Cycloheximide cs	Shiga toxin inh
CC(=O)Nc1cccc(O)c1	32%	-1%	54%	x	x	x
COc1ccc(-c2ccc(SCC(=O)N3CC(=O)Nc4ccccc43)nn2)cc1	-15%	-5%	-11%	3%	21*	35*
C[C@@H](CO)NC(=O)c1ccc2c3n(nc2c1)-c1ccc(Cl)cc1CO3	143%	-10%	118%	-3%	33*	55*
Cc1ccc(NS(=O)(=O)c2cc(NC(=O)c3ccc4c(c3)NC(=O)CS4)ccc2Cl)c(C)c1	7.4µM*	-13%	-19%	10%	-2	-20
CCCCCCCC(=O)N/N=C(/C)c1c(O)cc(C)oc1=O	50%	7%	76%	-17%	-5	14
Cc1ccc(OCc2cc(C(=O)N3CCC(C(O)C(C)C)CC3)no2)cc1C (configuration not stated)	u	0%	-7%	-12%	24*	52*
CCn1c(CNC(=O)c2cc(OC)c(OC)c(OC)c2)cc2ccccc21	u	8%	9.3µM*	u	2	x
O=C(CCc1nnc(-c2ccc(-c3ccccc3)cc2)o1)NCCc1ccccn1	u	-2%	7%	-5%	18*	59
CCc1ccc(C(=O)CSc2nc(C)cc(=O)[nH]2)cc1	-20%	1%	7%	2%	32*	49*
CCN1CCN(C(=O)C(=O)c2cn(CC(=O)N3CCCCCC3)c3ccccc23)CC1	u	x	u	9%	-1	-8
COc1ccc(NC(=O)C2CCCN(S(C)(=O)=O)C2)cc1OC (configuration not stated)	4%	4%	14%	15%	-2	-6
CC(C)NC(=O)c1cc(-c2ccc3c(c2)OCO3)on1	u	-3%	64%	-10%	26*	104*
CCN(CC)S(=O)(=O)c1ccc(N2CCOCC2)c(NC(=O)c2cc(=O)[nH]c3ccccc23)c1	-22%	-3%	-19%	-15%	-3	-11
Cc1cnc(CNc2ncnc3ccc(-c4ccccc4C)cc23)cn1	x	5%	x	x	x	x
O=C(c1ccc2ccccc2c1)N1CCN(Cc2ccccc2)CC1	80%	0%	63%	-12%	28*	82*

From PubChem BioAssay
